# SARS PLpro yeast – inhibitors of SARS-CoV papain-like protease in yeast; AID 485353; Potency, µM (top dose mostly 32.9 µM), without a hit: at the highest dose activity, positive = growth rescue, usual class: activators; S. cerevisiae expressing SARS-CoV PLpro, growth rescue; 0.19% of 330,000 active; calls by dose curve; note: 0% is about no effect; nearly all actives have a fitted effect of over 55% in size
# HCV inhibitor – inhibitors of hepatitis C virus infection; Huh7.5.1 HCVcc-Cre infection, luciferase reporter, 44 h; Potency, µM (highest dose often 41.8 µM), without a hit: top-dose activity change, negative = inhibition, usual class: inhibitors; 3.4% of 340,000 active; note: % is set by controls: 0 for no effect and ±100 for the full control effect
#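 Seed cells (1,000/well) for 4 h; treat with compound and infect with HCVcc-Cre, moi about 0.5. Incubate 44 h, then detect luciferase activity.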
# Pf growth 96h – inhibits malaria parasite growth, 96 h. P. falciparum luciferase reporter growth, 96 h. 6.9% of 320,000 active. Potency, µM (highest dose often 28.7 µM), for the others: at the highest dose activity change, negative = inhibition, hits mostly inhibitors; note: % is set by controls: 0 for no effect and ±100 for the full control effect
#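 P. falciparum expressing integrated firefly luciferase, in erythrocytes at 2% hematocrit, 0.05% parasitemia, incubated with compounds 96 h at 37 C, 5% CO2. Growth inhibition read as loss of luminescence; two-generation exposure targets delayed-death apicoplast inhibitors.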
# NS1 function inh – inhibitors of influenza NS1 protein function | 0.4% of 270,000 active | Potency, µM (doses to about 46.1 µM), inactives show top-dose activity, positive = more growth; calls by dose curve; note: actives are rising curves; nearly all actives have a fitted effect of over 50% in size
#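 Compounds were scored for reversing the slow growth caused by influenza A NS1 in S. cerevisiae, measured by optical density at 600 nm. Assay medium contained 2% galactose at pH 6.0; NS1-free yeast of the same strain were the positive control.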
# Pf growth 48h – inhibits P. falciparum growth in the first generation, 48 h. P. falciparum luciferase growth in erythrocytes, 48 h. Potency, µM (series often up to 28.7 µM), for the others: at the top dose activity change, negative = inhibition, actives largely listed as inhibitors. 5.9% of 310,000 active; note: % is set by controls: 0 for no effect and ±100 for the full control effect
#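 Cell-based growth assay: transgenic P. falciparum expressing firefly luciferase, cultured in red cells within RPMI 1640 containing 0.5% w/v Albumax, 24 mM bicarbonate and gentamycin. A drop in luciferase activity indicates inhibition.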
# AMA1-RON2 inh – inhibitors of Plasmodium falciparum AMA1-RON2 interaction | AlphaScreen AMA1-biotinylated RON2 peptide binding | Potency, µM (highest dose often 58.2 µM), for inactives: at the top dose activity change, negative = inhibition, actives largely listed as inhibitors | 0.2% of 360,000 active;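 note: 0% = vehicle wells and -100% = peptide control; nearly all actives have a fitted effect of over 45% in size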
#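 AMA1 (3D7) with his tag at 25 nM final met compounds first, then biotinylated RON2 peptide at 25 nM; detection used donor plus acceptor beads, 10 µg/mL apiece, read by AlphaScreen after 30 min at room temperature.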
# An asterisk follows results filed as active; ? = inconclusive; / = no result given; ! = a repeat was not active; [ ] = another dose, or the depositor's remark. In the library only some 12% were active in any assay of this set; here they are far more common. Unless noted, calls come from the whole dose curve; as a rule, active = well fitted curve in the direction sought with a large enough effect; inconclusive = small, poorly fitted or top-dose-only effect, or another doubt; inactive = no such curve, though single readings can be large; an effect the other way counts as inactive or inconclusive. Potency is the fitted concentration of half-maximal effect.
SMILES,SARS PLpro yeast,HCV inhibitor,Pf growth 96h,NS1 function inh,Pf growth 48h,AMA1-RON2 inh
CCN(CC)S(=O)(=O)c1ccc(S(=O)(=O)N2CCC(C(=O)NC3CCN(Cc4ccccc4)CC3)CC2)cc1,8%,-24%,?,-11%,-11%,-1%
CN(C1CCCCC1)S(=O)(=O)c1ccc(NC(=O)C2CCCCC2)cc1,-1%,14µM*,/,-15%,-18%,0%
O=c1cc(N2CCCCC2)c(-c2ccccc2)nn1Cc1ccc(Cl)cc1,1%,-20%,-7%,16%,3%,0%
CN(CCC#N)C(=S)Nc1ccc(S(=O)(=O)N2CCOCC2)cc1,-4%,19%,8%,/,-6%,-3%
Nc1ncc(-c2ccccc2)c(-c2ccc(OCc3ccccc3)cc2O)n1,-1%,1.8µM*,?,5%,12µM*,-10%
CC(C)c1cc(C(=O)Nc2cc(Cl)ccc2O)no1,?,10µM*,?,-100%,?,2%
CSc1ccc(S(=O)(=O)NC2CC3CCC2C3)cc1 (stereo unspecified),-13%,-1%,?,-116%,-10%,3%
CCCn1nc2cc(C(=O)NCC34CC5CC(CC(C5)C3)C4)ccc2c1OCC,-3%,?,?,0%,12µM*,-3%
O=C(Nc1cnn(Cc2ccccc2)c1)c1cc2nc(-c3ccco3)cc(C(F)(F)F)n2n1,7%,?,12µM*,-21%,?,3%
CC(C)N1C(=O)C(Cc2nc3ccccc3c(=O)n2-c2ccccc2)c2ccccc21 (stereo unspecified),1%,?,9.3µM*,22%,9.3µM*,-15%
C=C(C)COc1ccc(-c2nc(N)ncc2-c2ccc(Cl)cc2)c(O)c1,-6%,?,?,9%,13µM*,-12%
O=C(/C=C/Nc1ccccc1)c1ccccc1,-22%,4%,7.4µM*,-36%,/,5%
COc1ccc(Cl)cc1C(=O)Nc1ccccc1N1CCN(C(=O)C(C)C)CC1,-1%,?,5.2µM*,-7%,5.9µM*,16%
CCCCc1nnc(NC(=O)c2ccc3[nH]c(=O)c(=O)[nH]c3c2)s1,3%,18%,14%,13%,5%,4%
O=C(CN1CCOCC1)Nc1ccc(Oc2ccccc2)cc1,0%,-6%,-1%,-11%,19%,-6%
O=C(CNCCc1ccc(F)cc1)Nc1cc(F)ccc1F,0%,8%,9%,0%,/,-1%
Cc1cc(C)cc(C(=O)Nc2ccc(N3CCN(C(=O)c4ccco4)CC3)cc2)c1,-4%,?,?,-3%,?,-20%
COC(=O)Cn1c2ccccc2c2nc(=O)cc(C)n21,0%,9%,?,/,19%,-2%
Cc1ccc(Cl)cc1N1CCN(C(=O)c2ccc3c(c2)CCN3S(C)(=O)=O)CC1,-3%,/,-39%,4%,?,/
COCc1ccc(C(=O)N2CCCC(C(=O)c3ccc(SC)cc3)C2)s1 (stereo unspecified),-3%,/,?,-31%,-6%,-15%
Cc1ccccc1Cn1nc(C)c(NC(=O)c2cc3nc(-c4ccco4)cc(C(F)(F)F)n3n2)c1C,-7%,?,/,-36%,13µM*,3%
COC(=O)C1=C(c2ccccc2)C[C@@H]2CC[C@H]1N2C(=O)NCc1cccc2ccccc12,/,-23%,/,/,/,-6%
CCOC(=O)C1CCN(Cc2cc(C(C)C)c(O)c(C(C)C)c2)CC1,0%,1%,0.41µM*,-15%,?,-12%
COC(=O)C1=C(c2cccc(OCc3ccccc3)c2)C[C@@H]2CC[C@H]1N2C,/,/,/,/,/,-5%
CCOC(=O)/C(=C/C=C1\Sc2cc(C)c(C)cc2N1CC)C(C)=O,1%,11µM*,1%,4%,?,1%
SMILES,SARS PLpro yeast,HCV inhibitor,Pf growth 96h,NS1 function inh,Pf growth 48h,AMA1-RON2 inh
COC(=O)c1sccc1NC(=S)N(C)C1CCCCC1,-8%,3%,?,/,9.3µM*,-6%
Cc1cccc(NC(=O)CSc2nc3ccccc3c3nc(CCc4c(C)n[nH]c4C)nn23)c1,2%,25µM*,19%,?,7.4µM*,-18%
O=C(NC1CCN(CCc2c[nH]c3ccccc23)CC1)c1ccccc1,-2%,-10%,12µM*,5%,15µM*!,1%
CCOc1ncccc1C(=O)NNC(=O)c1cccc(S(=O)(=O)Nc2ccc(OC)cc2)c1,3%,/,1%,4%,-1%,30%
CCOc1cc2c(cc1OCC)-n1cccc1C(c1ccccc1O)NC2 (stereo unspecified),-1%,-5%,6%,2%,8.3µM*,-18%
CC[n+]1ccc2cc(OC)c(OC)cc2c1Cc1ccc(OC)c(OC)c1,3%,-18%,?,0%,1.2µM*,15%
Cc1ccc(Cn2nnc3c(=O)[nH]c(C4CCN(S(=O)(=O)c5cc(C)ccc5C)CC4)nc32)cc1,7%,?,/,?,5.2µM*,0%
Cc1ccc(C)c(Cn2nnc3c(=O)[nH]c(C(=O)NCC4CCCO4)nc32)c1 (stereo unspecified),17%,-6%,?,-4%,?,13%
CCc1ccccc1NC(=O)CN(C)C(=O)Cn1ncc(Cl)c(Cl)c1=O,13%,2.8µM*,6%,3%,-22%,-9%
CCN(C(=O)CSc1ncccn1)c1c(N)n(Cc2ccccc2)c(=O)[nH]c1=O,-5%,4%,2%,/,?,12%
Cc1ccc(C(=O)N2CCCC2)cc1S(=O)(=O)N1CCCCC1,-4%,13%,-20%,-2%,2%,-16%
COc1ccc(C(=O)Nc2ccc(NC(=O)c3cc(OC)c(OC)c(OC)c3)cn2)cc1,-7%,-21%,32%,7%,2.1µM*,-16%
COc1cccc(/C=C/C(=O)OCC(=O)NCCc2ccccc2)c1,-8%,8%,6%,/,18%,11%
COc1cc2c(cc1NC(=O)C1CCCO1)oc1ccccc12 (stereo unspecified),-18%,7.9µM*,/,-104%,150%,-9%
CNC(=O)CSc1nc2nn(-c3ccccc3)c(=O)c-2c2n1CCCCC2,5%,5%,?,0%,?,6%
C[C@H]1CCCCO[C@@H](CN(C)S(=O)(=O)c2ccc(F)cc2)[C@@H](C)CN([C@@H](C)CO)C(=O)c2cc(NC(=O)Nc3ccc4c(c3)OCO4)ccc2O1,/,/,/,/,/,-24%
CCOc1cc2c(cc1OCC)-n1cccc1C(c1cccc(F)c1F)NC2 (stereo unspecified),1%,-22%,?,-4%,?,?
O=C(NCCc1nc(-c2ccccc2)cs1)c1ccc(Br)cc1,-37%,11µM*,0%,-11%,9%,0%
COC(=O)C1=C(c2cccc(C#N)c2)C[C@@H]2CC[C@H]1N2C(=O)NCCOc1ccc(OC)cc1,2%,-1%,-17%,/,?,1%
CC(NC(=O)COC(=O)c1ccco1)c1ccccc1 (stereo unspecified),-3%,23%,11%,5%,/,-10%
O=C(NCc1ccco1)c1sc2cc(F)ccc2c1Cl,-36%,-30%,15µM*,-6%,111%,-4%
